Survival data for 54 molecules are collected here from PubChem BioAssay AID463173 (ICCB-Longwood Screening Facility, Harvard Medical School, 2010).

SMILES strings stand for the structures. The whole screen tested about 52,000 compounds, of which about 4,300 (8.3%) were called active. Shown is part of a subset that was picked to be rich in actives. A number with no mark means an inactive call. Rule as the data show it: active = survival mostly below about 52% (no sharp cut-off); inactive = mostly above about 56%.

For the experiment, the system named is DeltatarO mutant. Put plainly: S. aureus survival, RN4220 and DeltatarO strains – OD600, teichoic acid synthesis inhibitors, primary screen (AID 463173). The note with it: S. aureus RN4220 wild type/DeltatarO growth, OD600, 18 h, active compounds read low, screened at 18.75 µg/mL (by protocol).
As for `O=C1Nc2c(c(=O)[nH]c(=O)n2-c2ccc(F)cc2)C1(NS(=O)(=O)c1ccc(Cl)cc1)C(F)(F)F` (centres undefined), the survival was 59%.

Regarding `Cc1ccc(CNS(=O)(=O)c2ccc(F)c(C(=O)Nc3ccc(C)c(F)c3)c2)cc1`, the survival is 46% (active).

In the case of `Cc1ccc(NS(=O)(=O)c2c(C)nc3sc(C)cn3c2=O)c(C)c1`, the survival is 83%.

As for `O=C(Nc1ccc(C(F)(F)F)cc1)c1cc(S(=O)(=O)N2CCCc3ccccc32)ccc1F`, the survival is 101%.

As to `CN(C)c1ccc(CNC(=O)c2cc3cc(S(=O)(=O)N4CCCCC4)ccc3n2C)cc1`, the survival was 8% (active).

Take `CCc1ccc(C2NC(=O)c3[nH]nc(-c4cccc(OC)c4)c32)cc1` (centres undefined): the survival is 54%.

Regarding `COc1ccc(C2CC(=O)c3cc(-c4nc(-c5ccc(Cl)cc5)cs4)c(=O)[nH]c3C2)cc1OC` (centres undefined), the survival was 59%.

For `CCOCCCNC(=O)CN1C(=O)COc2ccc(S(=O)(=O)N3CCCCCC3)cc21`, the survival is 81%.

In the case of `COc1ccc(-c2oc3ncn4nc(-c5ccccc5O)nc4c3c2-c2ccc(OC)cc2)cc1`, the survival was 62%.

On to `Cc1ccc(-c2noc(CSc3nnc(C)n3-c3ccc(C)cc3)n2)cc1`, for which the survival was 101%.

`CCOC(=O)c1ccccc1NC(=O)CN1C(=O)CC(c2ccccc2)Sc2ccccc21` (centres undefined): the survival was 92%.

For `O=C(NCc1ccccc1)C(=O)NCC(c1ccco1)S(=O)(=O)c1cccs1` (centres undefined), the survival was 96%.

With `COc1ccc(OC)c(NC(=O)Cn2nc3c(cc2=O)CCCC3)c1`, the survival was 57%.

Take `COc1cc(NC(=O)Cn2c(=O)n(CC3CCCO3)c(=O)c3cc(OC)c(OC)cc32)cc(OC)c1` (centres undefined): the survival was 94%.

As to `COc1ccccc1NC(=O)C1=C(C)Nc2c(C(=O)Nc3cccc(C)c3)cnn2C1c1ccccc1Cl` (centres undefined), the survival was -5% (active).

Consider `CC(=O)N1CCC(N(Cc2ccc(C)o2)C(=O)Nc2cccc(C(F)(F)F)c2)CC1`, for which the survival was 91%.

As for `COc1ccc(NC(=O)C2CCCN(C(=O)c3cnn(-c4ccc(F)cc4)c3-n3cccc3)C2)cc1` (centres undefined), the survival was 47% (active).

For `Cc1ccc(-c2cc(C(F)(F)F)n3nc(C(=O)Nc4ccc(Cl)cc4Cl)cc3n2)cc1`, the survival was 81%.

With `CCn1c(CNC(=O)C(OC)c2ccccc2)nnc1SC` (centres undefined), the survival was 87%.

On to `O=C(Cn1c(=O)oc2cc(Cl)ccc21)Nc1cccc(C(F)(F)F)c1`, for which the survival is 89%.

Take `COc1ccc(Nc2cc(C(=O)NCc3ccccc3OC)c3ccccc3n2)cc1`: the survival is -5% (active).

`CS(=O)(=O)N1CCc2cc(C(=O)Nc3ccc(S(N)(=O)=O)cc3)ccc21`: the survival is 48%.

For the molecule `CCCCCn1c(-c2ccc(OC)c(OC)c2)nc2ccccc21`, the survival is 1% (active).

On to `CS(=O)(=O)N1CCc2cc(C(=O)Nc3ccc(C(F)(F)F)cc3)ccc21`, for which the survival was 76%.

As to `CC1CCN(c2nc3ccccc3nc2SCC(=O)Nc2ccccc2C(C)C)CC1`, the survival is -1% (active).

With `O=C(NCc1cccn1Cc1ccccc1)Nc1ccc(Br)cc1F`, the survival is 66%.

With `COc1ccc(C(=O)NCc2nc(-c3cccc(C)c3)no2)cc1OC`, the survival is 98%.

Take `CCCCOC(=O)c1ccc(NC(=O)CSc2nc3c(c(=O)[nH]2)CCC3)cc1`: the survival is 55%.

`Cn1nc(C(=O)N2CCN(c3ccccc3)CC2)c2c1-c1ccccc1SC2`: the survival is 80%.

On to `CCC(CC)C(=O)Nc1cc(-c2nc3cccnc3s2)ccc1C`, for which the survival is 57% (active).

On to `COc1ccc(OCc2nc3c4c(-c5ccc(OC)cc5)c(-c5ccc(OC)cc5)oc4ncn3n2)cc1`, for which the survival is 70%.

With `C=CCc1cccc2cc(-c3nc4ccc(C(=O)O)cc4[nH]3)c(=O)oc12`, the survival was 92%.

Turning to `CCOc1ccc(CNC(=O)Nc2ccc3c(c2)N(C)C(=O)c2ccccc2S3)cc1`, the survival was 75%.

Regarding `CC(=O)Nc1ccc(C(=O)NCCN2CCOCC2)cc1`, the survival was 96%.

Regarding `CCOc1ccc(NC(=O)CCc2c(C)nc3cc(-c4ccccc4OC)nn3c2C)cc1`, the survival is 53% (active).

For `CCCCc1c(C(=O)O)cccc1C(=O)O`, the survival is 103%.

As to `CC(=O)Nc1c(C(=O)Nc2ccccc2F)oc2ccccc12`, the survival was 119%.

`Cc1cc(C)cc(NC(=O)c2cc(CN3CCCC3)on2)c1`: the survival is 88%.

With `Cc1ccc2nc(-c3ccsc3)c(Nc3ccc(C(C)C)cc3)n2c1`, the survival was 124%.

Turning to `Cc1ccc(S(=O)(=O)c2nnn3c2nc(NC2CCCCCC2)c2sccc23)cc1C`, the survival was -4% (active).

In the case of `CCN1C(C(=O)c2ccccc2)=C(OC(=O)c2ccc(Cl)cc2)c2ccccc2S1(=O)=O`, the survival was 50%.

For the molecule `COc1ccc(C2c3c(-c4ccc(F)cc4)n[nH]c3C(=O)N2c2ccccc2)cc1OC` (centres undefined), the survival is 124%.

For the molecule `O=C(Cn1nc(-c2ccccc2)c2c(c1=O)CCCC2)Nc1ccc(F)c(Cl)c1`, the survival was 23% (active).

Turning to `CCc1ccc(NC(=O)CSc2nc(-c3ccccc3)c(C#N)c(=O)[nH]2)cc1`, the survival was 78%.

With `CC1=CC(C)(C)N(C(=O)Cc2ccccc2)c2ccccc21`, the survival was 115%.

With `CCCn1c(N2CCN(C(=O)Nc3ccc(OC)cc3)CC2)nc2ccccc21`, the survival is 104%.

`O=c1c2ccccc2n(Cc2ccccc2Cl)c(=O)n1CCc1ccccc1`: the survival is 60%.

Consider `Cc1ccc(-c2nc3c(cnn3-c3ccccc3)c(=O)n2-c2ccc(Cl)cc2)cc1`, for which the survival is 44% (active).

For `O=C(CCCSc1nc(-c2ccco2)cc(C(F)(F)F)n1)NC1CCCCC1`, the survival was 86%.

Take `CCCCNC(=O)Cn1cnc2sc(C)c(S(=O)(=O)N3CCN(c4ccccc4OC)CC3)c2c1=O`: the survival was 86%.

On to `CCCCCn1c(CCCNC(=O)c2ccc(Cl)cc2)nc2ccccc21`, for which the survival was 85%.

For the molecule `CCOC(=O)C1CCCN(C(=O)c2cc3c(Cl)nc4ccccc4c3s2)C1` (centres undefined), the survival was 26% (active).

Turning to `CSc1ncc(C(=O)N2CCN(c3ccc(Cl)cc3)CC2)c(C)n1`, the survival is 106%.

As to `CCCCn1c(NCc2ccc(OC)cc2O)nc2ccccc21`, the survival is 66%.
